Structures are written as SMILES. The campaign covered roughly 52,000 compounds. About 1,700 (3.3%) were called active. The sample holds actives, similar compounds and a random draw of the others, so the mix is not that of the screen. A number with no mark means an inactive call. Rule as the data show it: active = survival mostly below about 52% (no sharp cut-off); inactive = mostly above about 56%.

The test system of this test is Wild type. Kind of test: S. aureus survival, RN4220 and DeltatarO strains – OD600, teichoic acid synthesis inhibitors, primary screen (AID 463173). The conditions noted are these: S. aureus RN4220 wild type/DeltatarO growth, OD600, 18 h, active compounds read low, screened at 18.75 µg/mL (by protocol).
Take `COc1cc2c(cc1OC)n(CC(=O)c1cc(C)ccc1C)c(=O)n1nc(CCn3nc(C)cc3C)nc21`: the survival was 71%.

For `O=C(CSc1n[nH]c(-c2ccccc2Cl)n1)NCc1ccc(F)cc1`, the survival is -6% (active).

Regarding `CCC1Oc2ccccc2N(CC(=O)NCc2ccc(C)cc2)C1=O` (stereo not given), the survival was 77%.

As to `O=S1(=O)c2ccccc2N(Cc2cccc(Cl)c2)c2ccccc21`, the survival is -2% (active).

For the compound `O=C(NCc1nc2ccccc2n1Cc1ccccc1Cl)c1ccccc1`, the survival was 90%.

As for `CCCN1CCN(c2ncnc3sc(C(=O)Nc4ccc(N(CC)CC)cc4C)c(C)c23)CC1`, the survival was 128%.

`COc1ccc(-n2nnc(-c3nc(-c4cccs4)no3)c2N)cc1OC`: the survival is 100%.

With `CSc1ccc(CCNC(=O)c2csc3c2CCCCC3)cc1`, the survival is 69%.

Consider `Cc1ccc(CCNC(=O)c2cc3c(s2)-c2c(C)cccc2OC3)cc1`, for which the survival was 88%.

On to `Cc1ccccc1C(=O)NC1CCN(CC(=O)NC2CCCCC2)CC1`, for which the survival is 98%.

`COc1ccccc1C(=O)Nc1ccccc1OCc1cc(=O)n2ccccc2n1`: the survival is 92%.

Take `CCc1ccc(OCC(=O)Nc2ccc3oc(-c4ccc(OC)cc4)nc3c2)cc1`: the survival is 79%.

With `Cc1ccc2c(c1)c1c(c(=O)n(-c3ccccc3)c(=O)n1CC(=O)NCC1CCCO1)n2C` (stereo not given), the survival was 72%.

Take `COc1ccc(CNC(=O)c2cc3sccc3n2Cc2ccc(C)cc2)cc1`: the survival is 91%.

Regarding `COc1ccc(-n2c(-c3ccc(Cl)cc3)cc3c2CC(C)(C)CC3=O)c(OC)c1`, the survival is 3% (active).

Regarding `Cc1ccc(-c2nc3ncccc3o2)cc1NC(=O)COc1ccc(C(C)C)cc1`, the survival was 11% (active).

Consider `CC(C)COc1ccc(Nc2ncnc3ccc(Br)cc23)cc1`, for which the survival is 79%.

As to `CC1=NN(C(C#N)c2ccccc2)C(C)(C)C1` (stereo not given), the survival is 113%.

As to `Cc1ccc2c(c1)C(C)(c1ccccc1)CC(C)(C)N2C(=O)c1ccc(F)cc1` (stereo not given), the survival is -2% (active).

In the case of `COc1ccc(NC(=O)c2cc(C(C)=O)n3ccccc23)cc1Cl`, the survival was 87%.

For `Cc1nc2nc(SCC(=O)NCCc3ccccc3)nn2c(C)c1Cc1c(F)cccc1Cl`, the survival is 65%.

`O=C(OCc1cc(=O)n2nc(C3CCCCC3)sc2n1)c1ccccc1Cl`: the survival was 59%.

On to `Cc1cccc(N2CCN(c3ncnc4c3nc3n4CCCCC3)CC2C)c1` (stereo not given), for which the survival was 75%.

As to `CC1CCCCN1CCCNC(=O)c1[nH]c2ccccc2c1Sc1ccc(Cl)cc1` (stereo not given), the survival was -1% (active).

As to `COc1ccc(OC)c(NC(=O)c2cc(=O)c3c(C)cc(C)cc3o2)c1`, the survival is 87%.

Consider `Cc1c(Cl)ccc2sc(N3CCN(C(=O)CCS(=O)(=O)c4ccc(F)cc4)CC3)nc12`, for which the survival is -3% (active).

Take `COc1ccc(N2CCN(c3oc(/C=C/c4ccc(F)cc4)nc3C#N)CC2)cc1`: the survival is 84%.

For the compound `COCCCNC(=O)c1ccc2c(c1)nc(C)n2-c1cccc(C)c1`, the survival was 69%.

In the case of `CCOc1ccc(NC(=O)CN2CCSc3ccc(S(=O)(=O)N4CCCC4)cc32)cc1`, the survival was 67%.

With `C=Cc1ccc(Cn2c(C(=O)OC)cc3sc(C)cc32)cc1`, the survival is 0% (active).

With `Cc1cccc(Nc2nc3nonc3nc2Nc2cccc(C)c2C)c1C`, the survival is 102%.

For `COc1ccc(N(C)C(=O)c2cc3c(s2)-c2ccccc2OC3)cc1`, the survival is 13% (active).

Take `Cc1ccc2c(c1)c1c(c(=O)n(-c3ccccc3C)c(=O)n1CC(=O)NCC1CCCO1)n2C` (stereo not given): the survival was 66%.

As for `CC(C)c1ccc(Nc2c(-c3ccccn3)nc3ccccn23)cc1`, the survival is -21% (active).

Turning to `CC(=O)Nc1c(C)nn(-c2ccccc2)c1N1CCC(C(=O)Nc2cc(F)ccc2F)CC1`, the survival is 63%.

Take `O=C(Nc1nnc(S(=O)(=O)N2CCCc3ccccc32)s1)c1ccccc1`: the survival is 31%.

On to `CCOC(=O)c1[nH]c(C)c(CCC(=O)Nc2ccccc2OCC)c1C`, for which the survival is 84%.

For the compound `O=c1c(NCc2cccs2)nccn1-c1ccccc1`, the survival is 74%.

For the compound `Cc1nc2c(C(=O)NCc3ccccc3)c[nH]n2c(=O)c1Cc1ccccc1Cl`, the survival is 22%.

`CC(=O)c1cc2c(cc1N/C(=N/S(=O)(=O)c1ccc(C)cc1)c1ccc(F)cc1)OCO2`: the survival was 82%.

For the compound `Cc1ccccc1NC(=O)c1c(NC(=O)c2ccncc2)sc2c1CCC(C(C)(C)C)C2` (stereo not given), the survival is 91%.

Take `COCCNC(=O)CCCn1c(SCC(=O)Nc2cccc(C)c2)nc2c(sc3ccccc32)c1=O`: the survival is 86%.

For the compound `COc1ccc(OCC(=O)NCc2ccc3c(c2)CCN3C(=O)c2cccc(C)c2)cc1`, the survival is 72%.

On to `COc1cc(NS(=O)(=O)c2ccc3[nH]c4c(c3c2)CCCCCC4)cc(OC)c1`, for which the survival was 57%.

As for `CCc1ccc(CN(Cc2ccco2)c2cnc(S(C)(=O)=O)nc2C(=O)Nc2c(C)cccc2C)cc1`, the survival is 70%.

Take `Cc1nc2nc(SCC(=O)NCCc3ccc(Cl)cc3)nn2c(C)c1Cc1ccccc1Cl`: the survival is 80%.

With `O=C(c1cc(-c2ccccc2)on1)N1CCCCC1`, the survival is 113%.

Consider `N#Cc1cccc(NC(=O)C2CCN(c3cnccn3)CC2)c1`, for which the survival is 105%.

With `CC(C)CC(=O)Nc1c(C(=O)N2CCN(c3ccccc3)CC2)oc2ccccc12`, the survival is 96%.

Consider `COc1ccc(OCc2nnc(-c3ccccc3)o2)cc1`, for which the survival was 106%.

For the compound `Cc1ccc(CNC(=O)C2COc3ccccc3C2)cc1` (stereo not given), the survival is 121%.

Turning to `CC(C)c1ccc(NC(=O)Cc2ccc(NC(=O)N3CCCCc4ccccc43)cc2)cc1`, the survival is 110%.

`CCCOc1ccc(C(=O)Nc2sc3c(c2C(=O)OCC)CCCCC3)cc1`: the survival is 27%.

For `CCC(CO)NC(=O)C(=O)Nc1c2c(nn1-c1ccc(F)cc1)CSC2` (stereo not given), the survival is 87%.

As for `Cc1ccc2c(CNCCc3ccco3)c(C(=O)O)n(Cc3ccc(F)cc3)c2c1`, the survival was 66%.

For the compound `COc1ccc(NC(=O)CSc2nc3ccccc3nc2N2CCCCC2)cc1`, the survival is 7% (active).

`CCOC(=O)c1c(NC(=O)COc2cccc(C(F)(F)F)c2)sc2c1CCC(C)C2` (stereo not given): the survival is 74%.

For the compound `Cc1cc(Br)cc2c1N(Cc1ccccc1OC(C)C)C(=O)C2=O`, the survival is 26% (active).

As for `CCCNC(=O)Cn1ncc2c3ccccc3n(CCC)c2c1=O`, the survival is 133%.

With `COc1ccccc1CN1C(=O)C(=O)c2cccc(C)c21`, the survival was 107%.

Turning to `CN(Cc1ccccc1)C(=O)C1CCC(CNS(=O)(=O)c2ccc3c(c2)CCCC(=O)N3)CC1` (stereo not given), the survival was 131%.

`O=C(NCC(c1ccco1)S(=O)(=O)c1cccs1)c1ccccc1F` (stereo not given): the survival was 80%.

Regarding `CCCSc1ncc(Cl)c(C(=O)N(Cc2ccccc2)c2ccc(OC)cc2)n1`, the survival is 80%.

As for `CCOc1cc(CNC(=O)CSc2n[nH]c(-c3ccccc3)n2)cc(OCC)c1OCC`, the survival is 131%.

Take `Cc1cccc(NC(=O)c2c(NC(=O)c3ccccc3)sc3c2CCC3)c1`: the survival is 80%.

In the case of `COC(=O)c1c(NC(=O)COc2cccc(C(F)(F)F)c2)sc2c1CCCC2`, the survival is 72%.

Consider `CCOC(=O)c1cccc(Nc2cc(-c3ccccc3)ncn2)c1`, for which the survival was 40%.

Consider `COc1cc(-c2ccno2)ccc1S(=O)(=O)N1CCN(c2cccc(Cl)c2)CC1`, for which the survival was -3% (active).

Turning to `COc1ccc2c(c1)-c1nc(NC(=O)c3ccc(Cl)cc3)sc1CC2`, the survival is 93%.

In the case of `N#Cc1ccccc1CN1C(=O)c2ccccc2Sc2ccc(C(=O)OCc3ccco3)cc21`, the survival was 85%.

With `CCCCN1CC(c2nc3ccccc3n2CCCCOc2cccc(C)c2C)CC1=O` (stereo not given), the survival was -13% (active).

Regarding `CC(C)(C)OC(=O)N1CCC(c2c(C(=O)NCCN3CCOCC3)cnn2-c2ccccc2)CC1`, the survival is 64%.

With `CC(=O)Nc1ccc(S(=O)(=O)NCCc2cn3ccsc3n2)cc1`, the survival was 72%.

In the case of `Cc1ccccc1CN1CCCN(CC(=O)Nc2c(C)cccc2C)S1(=O)=O`, the survival was 66%.

As for `O=S(=O)(c1cccc(Cl)c1)c1nnn2c1nc(NC1CCCC1)c1sccc12`, the survival is 95%.

Consider `CC(C)(C)NC(=O)C1CC(=O)OC1(C)C` (stereo not given), for which the survival is 107%.

Consider `CC1=C(c2ccc(Cl)cc2)S(=O)(=O)N=C1N1CCC(C(=O)NCCc2ccco2)CC1`, for which the survival was 55%.

On to `CCOc1ccccc1CNC(=O)c1cnn(-c2ccc(C)cc2)c1-n1cccc1`, for which the survival was 10% (active).

In the case of `CC1(C)CC(=O)C/C(=N\NC(=O)CCc2ccccc2)C1`, the survival is 122%.

As for `Cc1ccc(-c2nc3ccccn3c2Nc2c(C)cccc2C)o1`, the survival was -20% (active).

Turning to `COc1ccc2cc3cc(C(=O)NCc4ccccc4OC)oc3nc2c1`, the survival was 80%.

For the compound `Cc1csc2nc(COC(=O)c3cccc(NC(=O)c4cccc(Cl)c4)c3)cc(=O)n12`, the survival is -1% (active).

For the compound `N#Cc1c(-n2ncnc2-c2cccc(Br)c2)sc2c1CCCCC2`, the survival was 45%.

`CCc1ccc(NC(=O)COC(=O)CCCC2=NS(=O)(=O)c3ccccc3N2)cc1`: the survival was 129%.

On to `COc1ccc(-n2c(-c3ccc(F)cc3)cn3c4c(=O)n(C)c(=O)n(C)c4nc23)cc1`, for which the survival is 63%.

Regarding `CCCn1c2ccccc2c2cnn(CC(=O)NCCc3ccc(C)cc3)c(=O)c21`, the survival is 121%.

With `CCn1c(CNC(=O)c2ccc(OC)cc2)nnc1SCC(=O)Nc1ccc(C)cc1`, the survival was 125%.

Turning to `COc1ccc(-c2noc(CC(=O)N(C)c3ccccc3F)n2)cc1`, the survival was 84%.

In the case of `Cc1oc(-c2ccccc2)nc1Cn1c(=O)cc(-c2ccccc2)c2c(C)nn(C)c21`, the survival was 76%.

Regarding `CC(=O)Nc1c(C)nn(-c2ccccc2)c1N1CCC(C(=O)NCc2ccccc2Cl)CC1`, the survival was -4% (active).
